Results as given in PubChem BioAssay (EPA / NIEHS).
Records with an inconclusive call do not appear. Activity calls are given as the source filed them. How the source made its calls: active means hit-call score of the fitted dose curve at least 0.9, where 1 is the maximum; inconclusive means response in the unintended direction; inactive means score below 0.9.

Experiment: CCTE_Simmons_CellTiterGLO_HEK293T: Viability Assessment in CCTE's Assays for Thyroperoxidase (TPO) Inhibition, Simmons Lab (AID 2283665);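 on AC50: cells exposed to compound for 24 h before readout; actives reduce ATP signal below DMSO vehicle meaning cytotoxicity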
Outline: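 HEK293T cells in DMEM with 1% FBS were dosed with 8 concentrations (5 nM–87.5 uM final, 0.5% DMSO) for 24 hr at 37C; ATP content was read by CellTiter-Glo luminescence, loss-of-signal versus DMSO, three biological replicates.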

| Structure (SMILES) | AC50 | outcome |
| --- | --- | --- |
| CN(Cc1cnc2nc(N)nc(N)c2n1)c1ccc(C(=O)N[C@@H](CCC(=O)O)C(=O)O)cc1 | 0.0489 µM (active) | – |
| CCc1cccc(CC)c1N(COC)C(=O)CS(=O)(=O)O | – | inactive |
| CCCCCCCCCCCC | 31.8 µM (active) | – |
| Cc1cc(Cc2cc(C)cc(C(C)(C)C)c2O)c(O)c(C(C)(C)C)c1 | 6.57 µM (active) | – |
| O=C1OC2(c3ccccc31)c1cc(I)c(O)c(I)c1Oc1c2cc(I)c(O)c1I | 5.7 µM (active) | – |
| NC(=NCCCCCCN=C(N)/N=C(\N)Nc1ccc(Cl)cc1)/N=C(\N)Nc1ccc(Cl)cc1 | 7.96 µM (active) | – |
| CCCCCCCCCCCCOC(=O)c1cc(O)c(O)c(O)c1 | 5.48 µM (active) | – |
| CCCCCCc1ccc(N)cc1 | 11.3 µM (active) | – |
| Cc1cc(C(C)(C)C)c(O)c(C(C)(C)C)c1 | 24.5 µM (active) | – |
| COc1cc([N+](=O)[O-])ccc1N | 19.1 µM (active) | – |
| Cc1cc(C(=C2C=CC(=Nc3ccc(S(=O)(=O)O)cc3)C=C2)c2ccc(Nc3ccc(S(=O)(=O)O)cc3)cc2)cc(S(=O)(=O)O)c1N | – | inactive |
| C[C@]12CC[C@@H]3c4ccc(O)cc4CC[C@H]3[C@@H]1C[C@@H](O)[C@@H]2O | – | inactive |
| Cc1[nH]nc2c1N=C(c1ccccc1Cl)c1cc([N+](=O)[O-])ccc1N2 | 15.2 µM (active) | – |

Experiment: Tanguay_ZF_120hpf_TR_legacy: (Legacy) Oregon State University Tanguay Lab 120 Hour Post-fertilization zebrafish Assay for Touch Response (AID 2283667)
Outline: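 Tropical 5D wild-type zebrafish embryos statically exposed to 120 hpf at 28°C, sealed and dark-covered, 0.64% DMSO final; touch response scored as present/absent by brightfield microscopy at 120 hpf. Trimethyltin chloride 5 uM positive control; dead embryos not scored.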

| Structure (SMILES) | outcome | AC50 |
| --- | --- | --- |
| CN(Cc1cnc2nc(N)nc(N)c2n1)c1ccc(C(=O)N[C@@H](CCC(=O)O)C(=O)O)cc1 | inactive | – |
| O=C(CCCN1CCC(O)(c2ccc(Cl)cc2)CC1)c1ccc(F)cc1 | inactive | – |
| CS(=O)(=O)c1ccc([C@@H](CC2CCCC2)C(=O)Nc2cnccn2)cc1Cl | inactive | – |
| CCCCc1oc2ccccc2c1C(=O)c1cc(I)c(OCCN(CC)CC)c(I)c1 | inactive | – |
| O=C1NS(=O)(=O)c2ccccc21 | inactive | – |
| CCCCC(CC)C(=O)O (stereo not drawn) | inactive | – |
| CCCCCCCCCCCCOS(=O)(=O)O | inactive | – |
| O=C(c1ccccc1)c1ccccc1 | inactive | – |
| CC(=O)Nc1ccc(O)cc1 | inactive | – |
| CCCCC=O | inactive | – |
| N=C(N)c1ccc(OCCCCCOc2ccc(C(=N)N)cc2)cc1 | inactive | – |
| OCC(CO)(CBr)CBr | inactive | – |
| CCC(C)c1ccccc1O (stereo not drawn) | inactive | – |
| CN(C)CCOC(c1ccccc1)c1ccccc1 | – | 32.7 µM (active) |
| Cc1[nH]nc2c1N=C(c1ccccc1Cl)c1cc([N+](=O)[O-])ccc1N2 | inactive | – |
